Source: PubChem BioAssay (NCATS)
Some of the results follow. Records with an inconclusive call do not appear. Unmarked numbers belong to inactive results. Calls follow the shape of the dose curve; as a rule, active = well fitted inhibition curve with a large enough effect; inconclusive = small, poorly fitted or top-dose-only effect; inactive = flat fitted curve, though single readings scatter.

Target: Fructose-bisphosphate aldolase A (Oryctolagus cuniculus) (UniProt P00883)
Assay: qHTS Assay for Inhibitors of Fructose-1,6-bisphosphate Aldolase from Giardia Lamblia: Rabbit FBPA Selectivity (AID 2794); also: nearly all actives have a fitted effect of over 60% in size
Conditions: Rabbit muscle FBPA enzyme inhibition, selectivity counter-screen; series mostly up to 57.5 µM; activity, negative = inhibition: at the top concentration
Procedure, shortened: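 Concentration-response qHTS with rabbit FBPA: 10 min RT compound–coupling enzyme preincubation; reaction started by substrate plus AmpLite Red detection; fluorescence at 525/598 nm after 20 min. Final compound range up to 57.5 uM.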
% is scaled to controls: 0 for no effect and ±100 for the full control effect.

Fructose-bisphosphate aldolase A (Oryctolagus cuniculus), sequence (P00883 whole entry, looked up): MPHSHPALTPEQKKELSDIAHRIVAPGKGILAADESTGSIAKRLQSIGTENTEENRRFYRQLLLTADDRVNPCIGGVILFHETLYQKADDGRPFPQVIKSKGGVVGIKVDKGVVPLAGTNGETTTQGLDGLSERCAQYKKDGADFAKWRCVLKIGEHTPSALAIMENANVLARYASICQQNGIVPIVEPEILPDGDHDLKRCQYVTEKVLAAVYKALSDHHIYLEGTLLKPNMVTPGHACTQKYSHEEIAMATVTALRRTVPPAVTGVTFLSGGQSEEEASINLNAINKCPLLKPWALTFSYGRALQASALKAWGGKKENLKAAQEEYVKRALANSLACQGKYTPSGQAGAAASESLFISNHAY

| SMILES | activity, negative = inhibition |
| --- | --- |
| O=S(=O)(c1ccc(NC(=S)NN=C(C2CC2)C2CC2)cc1)N1CCOCC1 | 13% |
| Cc1cccc(-c2nnc(SCC(=O)O)n2Cc2ccccc2)c1 | 1.86% |
| O=C(NC(=S)Nc1ncccn1)c1ccccc1Br | 9.29% |
| Cn1c(=O)[nH]c(=O)c2c1[nH]c(=S)n2Cc1ccccc1 | -10.2% |
| C=C(C)CNC(=S)N/N=C/c1ccccc1OCC(=O)O | 17% |
| COCCN(C(=S)Nc1ccccc1OC)C1CCN(C(C)C)CC1 | 5.23% |
| C/C(=N\NC(N)=S)c1cccnc1 | 6.15% |
| C=CCc1cc(C)ccc1OCCCn1ccnc1 | 12.7% |
| Cc1cc(C)nc(N/N=C/c2ccc([N+](=O)[O-])o2)n1 | -8.84% |
| COc1ccc(C(=O)NC(=S)N2CCCCC2c2cccnc2)cc1OC (stereo unspecified) | 5.33% |
| Cc1nc2ccc(NC(=S)N3CCC(C)CC3)cc2nc1C | -17.9% |
